ssDAF-12 act: activates DAF-12 receptor from parasite S. stercoralis; actives 1% (n = 370,000); activation, % at 6.8 µM; HEK293 ssDAF-12/GRIP1 lit1-tk-luc reporter, luminescence; % of 3 µM dafachronic acid response;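 active means activation above the mean over all tested compounds plus 3 SD, cut at about 0.9% in these data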;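 further: 0% = DMSO-only wells and 100% = 3 µM delta7-dafachronic acid wells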
hgDAF12 agonist: agonists of H. glycines DAF-12 nuclear receptor; HEK293 GAL4-hgDAF12 UAS-luciferase reporter, agonist luminescence; normalized to butyrate control; activation, % at 6.8 µM; actives 1.8% (n = 370,000);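 active means activation above a cutoff set at the mean of all screened compounds plus 3 SD, cut at about 10% in these data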;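 further: 0% = DMSO wells and 100% = sodium butyrate wells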
DAX1 inh-1: inhibitors of DAX1 repression of SF-1 activated StAR promoter; HEK293T StAR-luciferase reporter, SF-1/DAX-1 repression relief; actives 1.1% (n = 370,000); inhibition, % at 6.8 µM; AID 652010;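 active means inhibition above the mean over all tested compounds plus 3 SD, cut at about 3.6% in these data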;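 further: 0% = DAX-1 cells with DMSO and 100% = cells lacking DAX-1 with DMSO; higher inhibition means more luminescence from relief of DAX-1 repression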
hcDAF-12 act: H. contortus DAF-12 activation, primary screen; activation, % at 6.8 µM; actives 1.4% (n = 370,000); HEK293 hcDAF-12 lit1-tk-luc reporter, luminescence; 0% DMSO, 100% Δ7-dafachronic acid;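 active means activation above the mean of all tested compounds plus 3 SD, cut at about 5.5% in these data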;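 further: 100% = response to 3 µM Δ7-dafachronic acid high control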
DAX1 inh-2: inhibits human nuclear receptor DAX1 | P51843 | inhibition, % at 6.75 µM | HEK293 Gal4-DAX1 luciferase reporter, luminescence | actives 0.99% (n = 340,000);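 active means inhibition above the mean over all tested compounds plus 3 SD, cut at about 4.2% in these data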;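 further: 0% = DAX1-transfected cells with DMSO and 100% = empty-vector control cells with DMSO; inhibition shows as a rise in luminescence from relieved DAX1 repression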
Target sequence (P51843 207-470 limits assumed): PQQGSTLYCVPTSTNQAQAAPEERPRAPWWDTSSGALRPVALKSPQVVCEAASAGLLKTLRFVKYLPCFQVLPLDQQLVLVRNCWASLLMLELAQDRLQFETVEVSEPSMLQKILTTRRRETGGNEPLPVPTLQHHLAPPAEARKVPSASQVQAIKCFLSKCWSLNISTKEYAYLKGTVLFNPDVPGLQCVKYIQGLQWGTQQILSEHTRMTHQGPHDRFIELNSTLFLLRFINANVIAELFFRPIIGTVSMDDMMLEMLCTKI
* marks the source's active call; other numbers are inactive results; x = not tested or not shown. Only some compounds are listed: those with a hit (about 4.1% of all), similar ones and a draw of the others.

SMILES | ssDAF-12 act | hgDAF12 agonist | DAX1 inh-1 | hcDAF-12 act | DAX1 inh-2
O=C(NCc1ccccc1)[C@H]1CCCN1C(=O)[C@H]1CCCN1C(=O)c1ccc(F)c(C(F)(F)F)c1 | 0 | -1 | 0 | -2 | x
CCCc1cc(C(=O)Cc2ccc(F)cc2)c(O)cc1O | -1 | 0 | 0 | -1 | 0
COc1ccc(C(=O)OCC(=O)Nc2sccc2C(N)=O)cc1[N+](=O)[O-] | -1 | 1 | -2 | -2 | -2
C[C@H](O)[C@@H]1C(=O)N2CCc3c([nH]c4c(-c5ccccc5)cccc34)[C@@H]2C[C@@H]1N(C)C(=O)c1ccccc1F | -1 | 0 | -1 | -1 | x
O=C(/C=C/c1ccc(Cl)c(Cl)c1)Nc1cccnc1 | -1 | 4 | 1 | -2 | 2
Cc1ccc(N2C(=O)c3ccccc3NC2c2ccccc2O)cc1 (stereo unspecified) | 0 | 11* | 0 | 3 | 0
Cc1[nH]c(=O)[nH]c(=O)c1/C=N/NC(=O)[C@H](C)N | 0 | -2 | 0 | 5 | 5.7*
O=C1CCCc2c1sc1nc3n(c(=O)c21)CCCCC3 | -1 | 10* | 1 | 1 | 2
NC1=NC(=O)/C(=C\c2cccnc2)S1 | -1 | 12* | 0 | -1 | -1
CCOC(=O)C1=C(C(=O)OCC)C2N(Cc3ccc(C#N)cc3)c3ccccc3[C@@]23C[C@@H](C(=O)OC)N(S(=O)(=O)c2ccccc2C)C3=N1 (stereo partly specified) | 0 | 1 | 1 | -2 | x
CC(=O)Nc1sc2c(c1-c1nc3ccccc3s1)CN(C(C)C)C2 | -1 | 7 | x | 2 | x
Cn1c(=O)c2[nH]c(C(O)c3ccc(Cl)cc3)nc2n(C)c1=O (stereo unspecified) | -1 | -1 | 0 | -1 | 0
C=CCN1[C@@H](C)COc2cc(N3CCCC3)ccc2S1(=O)=O | -2 | -2 | 0 | -3 | x
CC(=O)c1cc(C(=O)N2CCc3c([nH]c4ccccc34)C2CC(C)C)[nH]n1 (stereo unspecified) | 0 | 1 | 1 | 3 | 0
CCCCN1C(=O)/C(=C2\SC(N3CCCCC3)=NC2=O)c2ccccc21 | -2 | 7 | 2 | 3 | 4.3*
CC(C)N1CCCCC(NC(=O)c2cccs2)C1=O (stereo unspecified) | -1 | 2 | 0 | 0 | x
CCN(CC)C(=O)c1cc2c(=O)n3ccccc3nc2s1 | 0 | 10 | 2 | 6.5* | 0
Cc1ccc(C(=O)NCCc2c[nH]c3ccccc23)s1 | 1.3* | 10 | 1 | 1 | 1
Cc1cc(C(=O)Nc2ccc3c(c2)OCCO3)co1 | 1 | 9 | 4.1* | 6.1* | 1
Cc1[nH]c2c([N+](=O)[O-])cccc2c1C | -1 | 1 | 0 | 1 | 4.2*
CN(CC(=O)Nc1cccc(F)c1)C(=O)CNS(=O)(=O)c1ccc(N(C)C)c([N+](=O)[O-])c1 | -1 | 3 | -1 | 0 | 4.4*
CN(Cc1nc2ccccc2c(=O)[nH]1)C(=O)c1cccc(S(=O)(=O)N2CCCC2)c1 | -1 | 2 | 3.7* | -1 | 1
CN(C(=O)c1cccc(NC(=O)Cc2ccc(NC(=O)C3CCCN(C(=O)C4CCC4)C3)cc2)c1)C1CCC1 (stereo unspecified) | 1.3* | -2 | -1 | -2 | -1
CNS(=O)(=O)c1cccc(C(=O)NCC2(N3CCOCC3)CCCCC2)c1 | -1 | -3 | 1 | 0 | 0
COC(=O)N1Cc2ccnnc2CC1c1ccccc1-c1ccc(OC)cc1 (stereo unspecified) | -1 | -2 | 1 | 1 | x
SMILES | ssDAF-12 act | hgDAF12 agonist | DAX1 inh-1 | hcDAF-12 act | DAX1 inh-2
CCOC(=O)N1CCN(C(=O)C2CC(c3ccccc3OC)=NO2)CC1 (stereo unspecified) | -1 | 2 | 0 | 3 | -1
COC(=O)[C@]12C[C@H](CC(=O)N3CCOCC3)C(=O)N(Cc3ccc(Cl)cc3Cl)C1=C[C@H](C1CCCC1)O[C@@H]2C | -1 | 4 | 0 | 4 | x
O=C1c2ccccc2-c2nc3ccccc3n21 | 0 | 1 | 0 | 0 | 3
CCOC(=O)/C=C/c1ccc2oc3ccccc3c(=O)c2c1 | 2.0* | 7 | 1 | 5 | 1
CCCc1nc2ccccc2c(=O)n1NC(=O)c1c(O)c2ccccc2n(C)c1=O | 0 | 2 | 0 | -1 | 0
Cc1ccc(C(=O)NCc2cccs2)cc1S(=O)(=O)N1CCCCC1 | 1.2* | 0 | 0 | -1 | -1
CC(Oc1ccc(F)cc1)C(=O)Nc1ccccc1N1CCCCC1 (stereo unspecified) | -1 | 3 | -1 | -1 | 0
Cc1nc2ccc(NC(=O)c3cccnc3)cc2s1 | -2 | 2 | 1 | -1 | 1
COc1ccc(/C=N/Nc2ccccc2C(=O)O)cc1Cn1cc([N+](=O)[O-])cn1 | 1.1* | 8 | 1 | 2 | 3
Cc1ccn2c(Nc3ccc4c(c3)OCO4)c(-c3ccccn3)nc2c1 | -1 | 0 | 1 | 6.0* | -2
Cc1ccc(C)c(NC(=O)CSc2nccn2Cc2ccco2)c1 | -1 | 5 | -1 | 3 | 1
O=[N+]([O-])/C=C\c1ccc(N2CCCC2)c(F)c1 | x | x | x | x | -1
O=C(N/N=C/c1cccs1)c1n[nH]c2c1CCCC2 | 0 | 9 | 0 | 5.9* | -6
CCOC(=O)c1c(-c2ccccc2)cn2c(C)cc(C)nc12 | -1 | 12* | 1 | 0 | 0
CCOC(=O)c1sc(-c2ccc(OC)cc2)cc1N | 0 | 12* | 2 | 4 | 3
CC(C)(C)C(=O)NC(=O)Nc1ccccc1C(F)(F)F | -1 | -1 | 0 | -1 | 2
O=C(CN1C(=O)C2CC=CCC2C1=O)Nc1nc2ccccc2[nH]1 (stereo unspecified) | 0 | 2 | 0 | 1 | 5.4*
CCOc1ccc(N(CC(=O)Nc2ccc(F)c(F)c2)S(=O)(=O)c2c(C)noc2C)cc1 | -1 | -1 | 1 | -1 | 4.4*
COc1ccc(N)c2c1C(=O)c1ccccc1C2=O | -1 | 3 | 1 | 0 | -1
O=C(c1cc(-c2ccc(O)cc2)on1)N1CCN(c2ccc(F)cc2)CC1 | -1 | 2 | -1 | -1 | -1
COc1ccc2nc(NC(=O)CN3CCOCC3)sc2c1 | -1 | 11* | 0 | 1 | 1
CCCCN1C(=O)C(O)=C(C(C)=O)C1c1ccccc1[N+](=O)[O-] (stereo unspecified) | 0.9* | 1 | 0 | 5 | -1
COc1cc(/C=N/Nc2nncc3ccccc23)cc(OC)c1OC | -1 | 8 | 1 | 0 | 1
O=C(Cn1cccn1)c1ccccc1 | -1 | -1 | 1 | 0 | -1

High-throughput results (PubChem)
